Data from PubChem BioAssay AID651636 (Sanford-Burnham Center for Chemical Genomics, 2012).
Screen size: about 360,000 compounds; about 3,000 (0.83%) were called active. Rule as the data show it: active = inhibition above about 38%; inactive = the rest. Shown is part of a subset that was picked to be rich in actives.

These compounds were tested against G-protein coupled receptor 183 (Homo sapiens) (UniProt P32249) (assay: EBI2 receptor antagonists, beta-arrestin recruitment, primary screen, cell-based, luminescence, 7a,25-OHC stimulation, uHTS (AID 651636;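 also: enzyme fragment complementation signal reports receptor beta-arrestin coupling in cells; 0% = agonist plus DMSO wells and 100% = wells without agonist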)). Details: 7a,25-OHC stimulated, at 5 µM, stronger effect = higher value.
G-protein coupled receptor 183 (Homo sapiens), sequence (P32249 whole entry, looked up, the tested form may be a part): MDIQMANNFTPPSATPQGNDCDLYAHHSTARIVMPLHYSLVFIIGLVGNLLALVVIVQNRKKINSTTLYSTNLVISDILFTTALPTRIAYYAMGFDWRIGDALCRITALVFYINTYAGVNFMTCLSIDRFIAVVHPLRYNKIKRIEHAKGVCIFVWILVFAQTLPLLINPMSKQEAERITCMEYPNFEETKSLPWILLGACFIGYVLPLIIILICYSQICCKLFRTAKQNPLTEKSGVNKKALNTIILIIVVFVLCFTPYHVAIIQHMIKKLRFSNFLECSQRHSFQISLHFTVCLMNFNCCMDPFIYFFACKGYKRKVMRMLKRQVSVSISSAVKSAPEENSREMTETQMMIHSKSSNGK
In the case of `CCN1CCN(C(=O)CCN2C(=O)c3ccccc3C2=O)CC1`, the inhibition is reported as 5.39% (inactive). In the case of `CC1(c2nnc(Cc3ccccc3)o2)CC(c2ccccc2F)=NO1` (stereo unspecified), the inhibition is reported as -4.25% (inactive). With `COc1ccc(-c2cn(-c3ccc(OC)cc3)c(=S)[nH]2)cc1` the inhibition was 86.5% (active). With `COc1ccccc1CNC(=O)C1CCN(c2nc3ccccc3o2)CC1` the inhibition was 4.11% (inactive). In the case of `COC(=O)CC(=O)N1CCN(c2ccc(Cl)c(Cl)c2)CC1`, the inhibition is reported as -5.75% (inactive). With `O=C(Nc1ccc2c(c1)OCO2)C1CC(c2c(F)cccc2Cl)=NO1` (stereo unspecified) the inhibition was 0.962% (inactive). With `CCCn1nc(C(=O)N2CCCc3ccccc32)c2ccccc2c1=O` the inhibition was 14.1% (inactive). With `CC(C)N(Cc1ccccc1)C(=S)Nc1ccc(OC(F)F)cc1` the inhibition was 53.9% (active). For `CC(=O)c1c(C)[nH]c(C(=O)OCC(=O)Nc2c(C)n(C)n(-c3ccccc3)c2=O)c1C`, the inhibition was 8.82% (inactive). With `O=C(Cc1ccccc1Cl)N1CCN(c2ccccn2)CC1` the inhibition was 7.34% (inactive). `CCC(c1nnc(SCC(=O)NNC(=O)c2ccccc2)n1Cc1ccccc1)N(C)C` (stereo unspecified) was tested, and the inhibition was 72.7% (active). With `Cc1cc(C)nc(/N=C2\NC(=O)CC(C(=O)O)N2c2ccc(Cl)cc2Cl)n1` (stereo unspecified) the inhibition was -2.42% (inactive). For `C=CCN(Cc1nc(-c2cc(OC)c3c(c2)OCO3)oc1C)C1CCS(=O)(=O)C1` (stereo unspecified), the inhibition was -4.13% (inactive). `COC(=O)[C@H](Cc1ccccc1)NC(=O)[C@@H]1C[C@H]1[C@@H](NC(=O)OCc1ccccc1)c1ccccc1` was tested, and the inhibition was 16.3% (inactive). In the case of `COc1cccc(N(CC(=O)NC2CCCC2)C(=O)Cn2nnc(-c3ccc(C)cc3)n2)c1`, the inhibition is reported as 7.66% (inactive). For `O=S(=O)(NCCOc1cccc2cccnc12)c1ccc(F)cc1`, the inhibition was 0.785% (inactive). For `O=C(NNC(=O)c1cnccc1C(F)(F)F)c1ccc(Cl)cc1`, the inhibition was -6.52% (inactive). In the case of `COc1ccc(-c2c(-c3ccc(OC)cc3O)nc(C)nc2C(F)(F)F)cc1`, the inhibition is reported as 14.5% (inactive). For `CCCc1cc(=O)oc2cc(OCC(=O)Nc3ccc(CN4CCOCC4)cc3)c(Cl)cc12`, the inhibition was -0.759% (inactive). `COc1cc2c(cc1NC(=O)CN1CCN(S(=O)(=O)c3ccc(F)cc3)CC1)oc1ccccc12` was tested, and the inhibition was 3.04% (inactive). For `COc1ccc(-c2nnn(Cc3nc(N)nc(N4CCCCC4)n3)n2)cc1`, the inhibition was 5.05% (inactive). For `CCNc1nc(NC(C)C)nc(OCCOC(=O)c2ccccc2)n1`, the inhibition was -0.581% (inactive). `Cn1c(N)c(C(=O)COC(=O)C23CC4CC(CC(C4)C2)C3)c(=O)n(C)c1=O` was tested, and the inhibition was -6.77% (inactive). `COc1ccc([C@H]2CC(=O)C=C(/C=C/c3ccc(Cl)cc3)C2)cc1` was tested, and the inhibition was 44.1% (active). `Cc1cccc(NC(=O)CN2CCCN(S(=O)(=O)c3ccc(Br)s3)CC2)c1` was tested, and the inhibition was 3.9% (inactive). In the case of `O=S(=O)(c1cccc(C(F)(F)F)c1)N1CCN(c2cnccn2)CC1`, the inhibition is reported as -1.02% (inactive).
